Reference: article PMC11006913
Changes are numbered by the printed parent chain.

Tests used:
Assay in all cases: PBM; 200 nM protein, PBS
Details in all cases: dsDNA, one strand shown
SHOX [1] = target: SHOX (Homo sapiens, UniProt O15266 103-189)
SIX6 [2] = target: T1, SIX6 (Homo sapiens, UniProt O95475 114-200, L167I)
T1 sequence: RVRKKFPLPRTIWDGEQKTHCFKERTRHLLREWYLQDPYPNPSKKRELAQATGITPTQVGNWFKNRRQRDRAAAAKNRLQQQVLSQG

SIX6 [3] = target: T2, SIX6 (Homo sapiens, UniProt O95475 114-200, L143V)
T2 sequence: T1 sequence with L30V, I54L

SIX6 [4] = target: T3, SIX6 (Homo sapiens, UniProt O95475 114-200, H141N)
T3 sequence: T1 sequence with H28N, I54L

SIX6 [5] = target: T4, SIX6 (Homo sapiens, UniProt O95475 114-200, T165P)
T4 sequence: T1 sequence with T52P, I54L

SIX6 [6] = target: T5, SIX6 (Homo sapiens, UniProt O95475 114-200, L167M)
T5 sequence: T1 sequence with I54M

SIX6 [7] = target: T6, SIX6 (Homo sapiens, UniProt O95475 114-200, L143M)
T6 sequence: T1 sequence with L30M, I54L

SIX6 [8] = target: T7, SIX6 (Homo sapiens, UniProt O95475 114-200, L143I)
T7 sequence: T1 sequence with L30I, I54L

SIX6 [9] = target: T8, SIX6 (Homo sapiens, UniProt O95475 114-200, T165G)
T8 sequence: T1 sequence with T52G, I54L

SIX6 [10] = target: T9, SIX6 (Homo sapiens, UniProt O95475 114-200, T139Q)
T9 sequence: T1 sequence with T26Q, I54L

SIX6 [11] = target: T10, SIX6 (Homo sapiens, UniProt O95475 114-200, T165A)
T10 sequence: T1 sequence with T52A, I54L

SHOX [12] = target: SHOX (Homo sapiens, UniProt O15266 103-189, R173C)
Chain of SHOX (Homo sapiens, UniProt O15266 103-189, R173C) (O15266 103-189 R173C): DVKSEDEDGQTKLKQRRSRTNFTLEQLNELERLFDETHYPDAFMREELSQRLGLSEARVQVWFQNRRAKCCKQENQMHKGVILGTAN

SIX6 [13] = target: T11, SIX6 (Homo sapiens, UniProt O95475 114-200, L167V)
T11 sequence: T1 sequence with I54V

SIX6 [14] = target: T12, SIX6 (Homo sapiens, UniProt O95475 114-200)
T12 sequence: T1 sequence with I54L

SIX6 [15] = target: T13, SIX6 (Homo sapiens, UniProt O95475 114-200, T165I)
T13 sequence: T1 sequence with T52I, I54L

VENTX [16] = target: T14, VENTX (Homo sapiens, UniProt O95231 78-163, R121Q)
T14 sequence: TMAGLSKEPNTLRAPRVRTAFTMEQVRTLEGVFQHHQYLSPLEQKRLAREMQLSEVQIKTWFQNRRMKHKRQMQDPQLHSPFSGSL

HOXB9 [17] = target: HOXB9 (Homo sapiens, UniProt P17482 171-250, T197M)
Chain of HOXB9 (Homo sapiens, UniProt P17482 171-250, T197M) (P17482 171-250 T197M): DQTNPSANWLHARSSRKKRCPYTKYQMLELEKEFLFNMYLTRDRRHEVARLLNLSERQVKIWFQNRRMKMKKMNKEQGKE

VENTX [18] = target: T15, VENTX (Homo sapiens, UniProt O95231 78-163)
T15 sequence: T14 sequence with Q44R

HOXA7 [19] = target: HOXA7 (Homo sapiens, UniProt P31268 116-202)
Chain of HOXA7 (Homo sapiens, UniProt P31268 116-202) (P31268 116-202): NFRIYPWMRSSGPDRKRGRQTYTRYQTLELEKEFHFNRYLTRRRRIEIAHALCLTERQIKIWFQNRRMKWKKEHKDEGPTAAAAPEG

VENTX [20] = target: T16, VENTX (Homo sapiens, UniProt O95231 78-163, Y115F)
T16 sequence: T14 sequence with Y38F, Q44R

HOXA2 [21] = target: HOXA2 (Homo sapiens, UniProt O43364 129-215, R185T)
Chain of HOXA2 (Homo sapiens, UniProt O43364 129-215, R185T) (O43364 129-215 R185T): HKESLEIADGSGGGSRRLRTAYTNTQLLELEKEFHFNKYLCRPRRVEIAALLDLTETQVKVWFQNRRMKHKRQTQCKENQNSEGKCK

HOXB9 [22] = target: HOXB9 (Homo sapiens, UniProt P17482 171-250)
Chain of HOXB9 (Homo sapiens, UniProt P17482 171-250) (P17482 171-250): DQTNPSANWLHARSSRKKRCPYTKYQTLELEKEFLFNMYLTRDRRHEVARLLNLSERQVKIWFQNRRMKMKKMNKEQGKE

ALX3 [23] = target: ALX3 (Homo sapiens, UniProt O95076 139-225, N203Q)
Chain of ALX3 (Homo sapiens, UniProt O95076 139-225, N203Q) (O95076 139-225 N203Q): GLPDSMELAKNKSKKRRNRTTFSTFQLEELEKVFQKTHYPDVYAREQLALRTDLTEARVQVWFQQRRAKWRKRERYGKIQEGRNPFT

HOXD13 [24] = target: HOXD13 (Homo sapiens, UniProt P35453 263-343, T313R)
Chain of HOXD13 (Homo sapiens, UniProt P35453 263-343, T313R) (P35453 263-343 T313R): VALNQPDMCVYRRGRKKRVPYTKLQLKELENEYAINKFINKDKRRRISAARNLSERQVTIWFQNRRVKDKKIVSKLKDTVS

HOXA2 [25] = target: HOXA2 (Homo sapiens, UniProt O43364 129-215, R185K)
Chain of HOXA2 (Homo sapiens, UniProt O43364 129-215, R185K) (O43364 129-215 R185K): as the sequence (O43364 129-215 R185T) above, with T57K counted along it

HOXD13 [26] = target: HOXD13 (Homo sapiens, UniProt P35453 263-343)
Chain of HOXD13 (Homo sapiens, UniProt P35453 263-343) (P35453 263-343): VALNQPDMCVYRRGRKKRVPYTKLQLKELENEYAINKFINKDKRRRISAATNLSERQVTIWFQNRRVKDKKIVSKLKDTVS

ALX3 [27] = target: ALX3 (Homo sapiens, UniProt O95076 139-225)
Chain of ALX3 (Homo sapiens, UniProt O95076 139-225) (O95076 139-225): as the sequence (O95076 139-225 N203Q) above, with Q65N counted along it

VAX1 [28] = target: VAX1 (Homo sapiens, UniProt Q5SQQ9 86-172)
Chain of VAX1 (Homo sapiens, UniProt Q5SQQ9 86-172) (Q5SQQ9 86-172): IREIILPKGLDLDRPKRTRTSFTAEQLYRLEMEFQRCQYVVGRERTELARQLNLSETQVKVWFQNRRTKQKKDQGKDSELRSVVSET

ALX3 [29] = target: ALX3 (Homo sapiens, UniProt O95076 139-225, L168Q)
Chain of ALX3 (Homo sapiens, UniProt O95076 139-225, L168Q) (O95076 139-225 L168Q): as the sequence (O95076 139-225 N203Q) above, with L30Q, Q65N counted along it

HOXD13 [30] = target: HOXD13 (Homo sapiens, UniProt P35453 263-343, T313A)
Chain of HOXD13 (Homo sapiens, UniProt P35453 263-343, T313A) (P35453 263-343 T313A): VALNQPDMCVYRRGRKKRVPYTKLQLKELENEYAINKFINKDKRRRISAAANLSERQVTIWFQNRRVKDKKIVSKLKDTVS

HOXB9 [31] = target: HOXB9 (Homo sapiens, UniProt P17482 171-250, R186Q)
Chain of HOXB9 (Homo sapiens, UniProt P17482 171-250, R186Q) (P17482 171-250 R186Q): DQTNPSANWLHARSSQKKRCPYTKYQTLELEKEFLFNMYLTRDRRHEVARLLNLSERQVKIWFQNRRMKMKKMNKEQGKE

ALX3 [32] = target: ALX3 (Homo sapiens, UniProt O95076 139-225, L168V)
Chain of ALX3 (Homo sapiens, UniProt O95076 139-225, L168V) (O95076 139-225 L168V): as the sequence (O95076 139-225 N203Q) above, with L30V, Q65N counted along it

VAX1 [33] = target: VAX1 (Homo sapiens, UniProt Q5SQQ9 86-172, T142I)
Chain of VAX1 (Homo sapiens, UniProt Q5SQQ9 86-172, T142I) (Q5SQQ9 86-172 T142I): as the sequence (Q5SQQ9 86-172) above, with T57I counted along it

HOXA2 [34] = target: HOXA2 (Homo sapiens, UniProt O43364 129-215, Y150S)
Chain of HOXA2 (Homo sapiens, UniProt O43364 129-215, Y150S) (O43364 129-215 Y150S): as the sequence (O43364 129-215 R185T) above, with Y22S, T57R counted along it

HOXA7 [35] = target: HOXA7 (Homo sapiens, UniProt P31268 116-202, W177C)
Chain of HOXA7 (Homo sapiens, UniProt P31268 116-202, W177C) (P31268 116-202 W177C): as the sequence (P31268 116-202) above, with W62C counted along it

ALX3 [36] = target: ALX3 (Homo sapiens, UniProt O95076 139-225, N203S)
Chain of ALX3 (Homo sapiens, UniProt O95076 139-225, N203S) (O95076 139-225 N203S): as the sequence (O95076 139-225 N203Q) above, with Q65S counted along it

HOXA2 [37] = target: HOXA2 (Homo sapiens, UniProt O43364 129-215)
Chain of HOXA2 (Homo sapiens, UniProt O43364 129-215) (O43364 129-215): as the sequence (O43364 129-215 R185T) above, with T57R counted along it

VAX1 [38] = target: VAX1 (Homo sapiens, UniProt Q5SQQ9 86-172, K157R)
Chain of VAX1 (Homo sapiens, UniProt Q5SQQ9 86-172, K157R) (Q5SQQ9 86-172 K157R): as the sequence (Q5SQQ9 86-172) above, with K72R counted along it

Chain of SHOX (Homo sapiens, UniProt O15266 103-189) (O15266 103-189): as the sequence (O15266 103-189 R173C) above, with C71R counted along it

CCGGCCAC
binding signal (SHOX [1]): 7.3 upbm affinity estimate (log intensity, higher = more binding, comparable within an allelic series) | binding signal (SIX6 [2]): 8.84 upbm affinity estimate (log intensity, higher = more binding, comparable within an allelic series) | binding signal (SIX6 [3]): 8.77 upbm affinity estimate (log intensity, higher = more binding, comparable within an allelic series) | binding signal (SIX6 [4]): 8.85 upbm affinity estimate (log intensity, higher = more binding, comparable within an allelic series) | binding signal (SIX6 [5]): 8.87 upbm affinity estimate (log intensity, higher = more binding, comparable within an allelic series) | binding signal (SIX6 [6]): 8.86 upbm affinity estimate (log intensity, higher = more binding, comparable within an allelic series) | binding signal (SIX6 [7]): 8.73 upbm affinity estimate (log intensity, higher = more binding, comparable within an allelic series) | binding signal (SIX6 [8]): 8.81 upbm affinity estimate (log intensity, higher = more binding, comparable within an allelic series) | binding signal (SIX6 [9]): 8.89 upbm affinity estimate (log intensity, higher = more binding, comparable within an allelic series) | binding signal (SIX6 [10]): 8.81 upbm affinity estimate (log intensity, higher = more binding, comparable within an allelic series) | binding signal (SIX6 [11]): 8.81 upbm affinity estimate (log intensity, higher = more binding, comparable within an allelic series) | binding signal (SHOX [12]): 7.14 upbm affinity estimate (log intensity, higher = more binding, comparable within an allelic series) | binding signal (SIX6 [13]): 8.82 upbm affinity estimate (log intensity, higher = more binding, comparable within an allelic series) | binding signal (SIX6 [14]): 8.74 upbm affinity estimate (log intensity, higher = more binding, comparable within an allelic series) | binding signal (SIX6 [15]): 8.83 upbm affinity estimate (log intensity, higher = more binding, comparable within an allelic series)

AGTAAACG
binding signal (SHOX [1]): 8.05 upbm affinity estimate (log intensity, higher = more binding, comparable within an allelic series)

ATCTATTG
binding signal (SHOX [1]): 8.32 upbm affinity estimate (log intensity, higher = more binding, comparable within an allelic series)

CCCACGGC
binding signal (SHOX [1]): 6.91 upbm affinity estimate (log intensity, higher = more binding, comparable within an allelic series) | binding signal (VENTX [16]): 7.88 upbm affinity estimate (log intensity, higher = more binding, comparable within an allelic series) | binding signal (HOXB9 [17]): 8.38 upbm affinity estimate (log intensity, higher = more binding, comparable within an allelic series) | binding signal (VENTX [18]): 7.71 upbm affinity estimate (log intensity, higher = more binding, comparable within an allelic series) | binding signal (HOXA7 [19]): 8.48 upbm affinity estimate (log intensity, higher = more binding, comparable within an allelic series) | binding signal (VENTX [20]): 7.87 upbm affinity estimate (log intensity, higher = more binding, comparable within an allelic series) | binding signal (HOXA2 [21]): 7.17 upbm affinity estimate (log intensity, higher = more binding, comparable within an allelic series) | binding signal (HOXB9 [22]): 8.1 upbm affinity estimate (log intensity, higher = more binding, comparable within an allelic series) | binding signal (ALX3 [23]): 7.69 upbm affinity estimate (log intensity, higher = more binding, comparable within an allelic series) | binding signal (HOXD13 [24]): 9.39 upbm affinity estimate (log intensity, higher = more binding, comparable within an allelic series) | binding signal (SHOX [12]): 7.08 upbm affinity estimate (log intensity, higher = more binding, comparable within an allelic series) | binding signal (HOXA2 [25]): 10 upbm affinity estimate (log intensity, higher = more binding, comparable within an allelic series) | binding signal (HOXD13 [26]): 9.4 upbm affinity estimate (log intensity, higher = more binding, comparable within an allelic series) | binding signal (ALX3 [27]): 7.64 upbm affinity estimate (log intensity, higher = more binding, comparable within an allelic series) | binding signal (VAX1 [28]): 6.92 upbm affinity estimate (log intensity, higher = more binding, comparable within an allelic series) | binding signal (ALX3 [29]): 7.79 upbm affinity estimate (log intensity, higher = more binding, comparable within an allelic series) | binding signal (HOXD13 [30]): 9.58 upbm affinity estimate (log intensity, higher = more binding, comparable within an allelic series) | binding signal (HOXB9 [31]): 8.18 upbm affinity estimate (log intensity, higher = more binding, comparable within an allelic series) | binding signal (ALX3 [32]): 7.77 upbm affinity estimate (log intensity, higher = more binding, comparable within an allelic series) | binding signal (VAX1 [33]): 6.93 upbm affinity estimate (log intensity, higher = more binding, comparable within an allelic series) | binding signal (HOXA2 [34]): 10.4 upbm affinity estimate (log intensity, higher = more binding, comparable within an allelic series) | binding signal (HOXA7 [35]): 8.45 upbm affinity estimate (log intensity, higher = more binding, comparable within an allelic series) | binding signal (ALX3 [36]): 7.71 upbm affinity estimate (log intensity, higher = more binding, comparable within an allelic series) | binding signal (HOXA2 [37]): 7.04 upbm affinity estimate (log intensity, higher = more binding, comparable within an allelic series) | binding signal (VAX1 [38]): 6.78 upbm affinity estimate (log intensity, higher = more binding, comparable within an allelic series)
